Data taken from the supplement of paper PMC3484114.
± gives the standard deviation.

These compounds were tested on OVCAR-3-derived ovarian cancer stem-like cells (spheroids) (assay: cell growth relative to untreated control; higher = more growth (less inhibition)). Conditions: 2.29 µM; 96 h.
How it was run: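 Stem-like cells derived from OVCAR-3 spheroids were dissociated with trypsin and seeded at 50,000 cells/mL in stem cell medium in ultra-low attachment 96-well plates, then preincubated for 24 h. Each compound was added at 2.29 uM to 4 replicate wells and left for 96 h at 37°C, 5% CO2. Viability came from TOX8 resazurin fluorescence (ex 560/em 590 nm) read after 4 h. Percent growth was expressed relative to untreated wells, after blank subtraction and removal of outliers by the Grubbs test.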
For `N#CCCN(c1ccc(C=O)cc1)S(=O)(=O)c1ccccc1`, the cell growth was 116 ± 22%.
`CC(C)(C)C1CCC2(CC1)CCN(CCCN1CCOCC1)CC2` gave a cell growth of 119 ± 12%.
Work on `COc1ccc(-c2cc(=O)c3c(O)cc(O)cc3o2)cc1OC` yielded a cell growth of 4.9 ± 3.4%.
With `O=C1c2ccccc2C(=O)c2c(O)c(NCCNCCO)cc(O)c21` the cell growth was 82.8 ± 24%.
For `CCN(CC)CCOC(=O)Cc1cccc2c(=O)cc(-c3ccccc3)oc12`, the cell growth was 91.6 ± 23%.
In the case of `Nc1nc(N)c2ncn(-c3ccccc3)c2n1`, the cell growth is reported as 162 ± 19%.
`CCCCCCCCCc1c(Cl)nc(Cl)nc1Cl` showed a cell growth of 113 ± 24%.
Compound `CC(/C=C/C(O)=C1/C(=O)CNC1=O)=C\[C@@H](C)[C@H]1O[C@]2(C)O[C@@H](C(=O)[C@@H]3O[C@@]32C)[C@@H]1C` has a cell growth of 60.3 ± 14%.
With `CCOC(=O)C1=C(C)NC(=S)NC1c1ccccc1` (centres undefined) the cell growth was 103 ± 12%.
In the case of `N=C1C=C(N)C(=O)c2[nH]c(=O)ccc21`, the cell growth is reported as 95.3 ± 55%.
`O=C(CCCN1CCC(C(O)c2ccc(F)cc2)CC1)c1ccc(F)cc1` (centres undefined) showed a cell growth of 99.7 ± 22%.
With `O=c1[nH]c2ccc(O)cc2o1` the cell growth was 80.8 ± 13%.
For `COC(=O)C(=O)C(C(=O)C(=O)Nc1cc(C)ccc1C)c1nc2ccc(C(=O)c3ccccc3)cc2[nH]c1=O` (centres undefined), the cell growth was 91.5 ± 15%.
With `CC(C)(C)c1ccc(O)c(CN(Cc2cc(C(C)(C)C)ccc2O)C2CCCCC2)c1` the cell growth was 145 ± 56%.
`Cc1cc2cc3cc(C)c(N)cc3nc2cc1N` showed a cell growth of 40.2 ± 5.5%.
Compound `COc1cc2cc3c4cc(OC)c(OC)cc4cc[n+]3c(C)c2cc1OC.O=C(O)CS(=O)(=O)[O-]` has a cell growth of 53.7 ± 9.7%.
`CN(Cc1cnc2nc(N)nc(N)c2n1)c1ccc(C(=O)N[C@@H](CCC(=O)O)C(=O)O)cc1` gave a cell growth of 96.7 ± 31%.
`NC(=O)N/N=C1\CC2C3CC4C2C4C13` (centres undefined) gave a cell growth of 106 ± 20%.
In the case of `CN(C)CCOc1ccc(I)cc1Cc1ccccc1`, the cell growth is reported as 74.4 ± 31%.
Work on `[N-]=[N+]=Nc1ccc2c(c1)Sc1ccccc1N2CCCCN1CCN(Cc2ccc(C(=O)c3ccccc3)cc2)CC1` yielded a cell growth of 95.1 ± 13%.
For `C[n+]1ccc(Nc2ccc(NC(=O)c3ccc(Nc4cc[n+](C)c5ccc([N+](=O)[O-])cc45)cc3[N+](=O)[O-])cc2)cc1`, the cell growth was 70 ± 17%.
For `CC(=O)Nc1ccc(-c2nc3ccccc3s2)cc1`, the cell growth was 171 ± 32%.
`Cc1cc(NCCCCCCCNc2cc(C)nc3cc(N)ccc23)c2ccc(N)cc2n1` was tested, and the cell growth was 96.4 ± 25%.
`CCCCCCC1CC(=O)C1(Cl)Cl` (centres undefined) showed a cell growth of 104 ± 16%.
Work on `Cc1nc(Nc2ccc(Cl)c(Cl)c2)sc1C(/C=C/c1ccc2c(c1)OCO2)=N/Nc1ccc([N+](=O)[O-])cc1[N+](=O)[O-]` yielded a cell growth of 101 ± 15%.
For `CCOC(=O)c1ccc(-c2cc(C)no2)[nH]1`, the cell growth was 54.8 ± 10%.
`COc1cc2c3c(n(C)c(=O)c2cc1OC)-c1cc2c(cc1C3=O)OCO2` gave a cell growth of 101 ± 38%.
Compound `COc1cc2oc(=O)cc(C)c2cc1[N+](=O)[O-]` has a cell growth of 137 ± 45%.
`O=C1C(c2cnc3ccccc3n2)=C(O)c2ccccc21` showed a cell growth of 197 ± 48%.
`Cc1c2oc3c(C)ccc(C(=O)N[C@@H]4C(=O)N[C@H](C(C)C)C(=O)N5CCC[C@H]5C(=O)N(C)CC(=O)N(C)[C@@H](C(C)C)C(=O)O[C@@H]4C)c3nc-2c(C(=O)N[C@@H]2C(=O)N[C@H](C(C)C)C(=O)N3CCC[C@H]3C(=O)N(C)CC(=O)N(C)[C@@H](C(C)C)C(=O)O[C@@H]2C)c(N)c1=O` gave a cell growth of 8.44 ± 3.9%.
With `CC(=O)NC1C(OCc2ccccc2)OC(CO)C(O)C1OC(C)C(=O)NC(C(=O)NC(CCC(=O)NCCCCNc1c2ccccc2nc2cccc([N+](=O)[O-])c12)C(N)=O)C(C)C` (centres undefined) the cell growth was 105 ± 21%.
`Cc1ccc(S(=O)(=O)SC/C=C/CSS(=O)(=O)c2ccc(C)cc2)cc1` showed a cell growth of 113 ± 25%.
In the case of `COc1ccc(/C=C2\CCCc3ccccc3C2=O)cc1`, the cell growth is reported as 54.4 ± 10%.
`C=CC(=O)N1C/C(=C\c2ccc(Cl)cc2)C(=O)/C(=C/c2ccc(Cl)cc2)C1` was tested, and the cell growth was 59.7 ± 22%.
Compound `C[C@]12CC[C@@H]3c4ccccc4CC[C@H]3[C@@H]1CC[C@@H]2O` has a cell growth of 229 ± 23%.
`CCNC(=O)OCc1c(COC(=O)NCC)c(-c2ccc(Cl)c(Cl)c2)n2c1CCC2` gave a cell growth of 74.1 ± 12%.
Work on `CC[C@]1(O)C[C@@H]2CN(CCc3c([nH]c4ccccc34)[C@@](C(=O)OC)(c3cc4c(cc3OC)N(C)[C@H]3[C@@](O)(C(=O)OC)[C@H](OC(C)=O)[C@]5(CC)C=CCN6CC[C@]43[C@@H]65)C2)C1` yielded a cell growth of 49.1 ± 11%.
For `C=C1C(=O)OC2/C=C(/CO)[C@@H](OC(C)=O)C[C@H](O)/C(C)=C\[C@@H](OC(=O)[C@@H](C)CC)[C@@H]12` (some centres undefined), the cell growth was 100 ± 50%.
For `CCOC(=O)Nc1cc2c(c(N)n1)N=C(c1ccccc1)CN2`, the cell growth was 89.9 ± 15%.
